Data reported in PubChem BioAssay AID504374 (National Center for Advancing Translational Sciences (NCATS), 2011).
“And” between values parts separate entries of the source, which are not always exact repeats. Equal values may be shown once. In all, about 1,500 compounds went through this assay and about 100 (6.7%) were called active. Another 7% or so got no clear call; they are omitted. Shown is part of a subset that was picked to be rich in actives. A number with no mark means an inactive call. Calls follow the shape of the dose curve; as a rule, active = well fitted inhibition curve with a large enough effect; inconclusive = small, poorly fitted or top-dose-only effect, or effect the other way; inactive = flat fitted curve, though single readings scatter.

biological target: Runt-related transcription factor 1 (Homo sapiens) + Core-binding factor subunit beta (Homo sapiens) (UniProt Q01196+Q13951); experiment: qHTS Assay for Compounds Blocking the Interaction Between CBF-beta and RUNX1 for the Treatment of Acute Myeloid Leukemia: Hit Validation; details: AlphaScreen CBFb-His/RUNX1-biotin binding; series mostly up to 59.8 µM; activity, negative = inhibition: at the top concentration; also: nearly all actives have a fitted effect of over 60% in size
Method in brief: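 Compounds were added to a premixed CBF-beta-His/RUNX1-biotin complex (30 nM each, 20 min) for 15 min. Nickel and streptavidin AlphaScreen beads followed for 90 min at room temperature, with emission at 440 nm […].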
% is scaled to controls: 0 for no effect and ±100 for the full control effect; potency is read from the fitted curve at half-maximal effect.

Runt-related transcription factor 1 (Homo sapiens) + Core-binding factor subunit beta (Homo sapiens), sequence (Q01196 whole entry, looked up): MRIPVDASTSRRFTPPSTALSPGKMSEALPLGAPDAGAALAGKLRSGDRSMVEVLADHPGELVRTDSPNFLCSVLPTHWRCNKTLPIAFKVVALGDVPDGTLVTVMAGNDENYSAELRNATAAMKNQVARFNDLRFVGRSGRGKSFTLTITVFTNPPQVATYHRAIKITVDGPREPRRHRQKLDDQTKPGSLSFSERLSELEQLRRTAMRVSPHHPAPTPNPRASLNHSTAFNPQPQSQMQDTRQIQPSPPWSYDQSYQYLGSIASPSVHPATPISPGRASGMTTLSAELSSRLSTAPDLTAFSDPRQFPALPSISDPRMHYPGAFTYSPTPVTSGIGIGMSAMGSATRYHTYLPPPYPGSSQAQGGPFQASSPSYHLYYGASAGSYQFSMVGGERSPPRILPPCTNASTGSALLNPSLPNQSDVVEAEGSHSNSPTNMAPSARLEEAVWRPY
Runt-related transcription factor 1 (Homo sapiens) + Core-binding factor subunit beta (Homo sapiens), sequence (Q13951 whole entry, looked up): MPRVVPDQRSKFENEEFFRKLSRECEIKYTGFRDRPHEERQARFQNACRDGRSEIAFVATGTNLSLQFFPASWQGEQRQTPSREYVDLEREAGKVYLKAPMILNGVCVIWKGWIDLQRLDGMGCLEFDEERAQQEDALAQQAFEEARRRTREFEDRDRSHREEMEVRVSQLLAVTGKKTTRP

Structure (SMILES)	activity, negative = inhibition [%]	Potency
CSc1nc2cc(S(=O)(=O)N3CCCCC3)ccc2s1	-1.3	
NNC(=O)c1ccc(Cn2cccn2)o1	-3.9	
CCCCC(=O)Nc1ccc(NC(=S)NC(=O)c2ccco2)cc1OC	-5.89	
Cc1oc(S(=O)(=O)N2CCCC2)cc1C(=O)Nc1ccc(F)cc1	-4.36	
COc1ccc(NC(=O)CCC(=O)N/N=C/c2ccncc2)cc1	4.92	
Clc1ccccc1/C=C/c1nc(-c2ccccn2)no1	-23.2	
O=C(/C=C/c1ccc(O)c(O)c1)c1ccccc1O	-28.7	
CCOC(=O)NC1=NCC(C)S1 (stereo not given)	-9.33	
CCOc1ccc(NC(=O)CSc2ccc(-c3ccccn3)nn2)cc1		5.01 µM (active)
CN(C)c1nc(-c2ccccn2)nnc1-c1ccccc1		1.41 µM (active)
COc1ccc(CCN(C)CCC(=O)Nc2cccc(C)c2)cc1OC	-4.23	
Cc1nnn(C23C[C@@H]4C[C@@H](CC(C(=O)N5CCN(c6ccccc6)CC5)(C4)C2)C3)n1	-5.35	
COc1cc(/C=N/Nc2ccc(S(N)(=O)=O)cc2[N+](=O)[O-])cc(OC)c1O	-20.2	
C=CCOc1c(CCC)cc(CCC)cc1C(N)=O	-2.85	
O=C(OCC(O)COC(=O)c1cccnc1)c1cccnc1	0.481	
CNC(=O)/C(C#N)=C1\SC(Cc2ccc(F)cc2)C(=O)N1c1ccccc1C (stereo not given)	-0.028	
CCNC(=O)COC(=O)c1cc(S(=O)(=O)N2CCCCC2)ccc1C	-10.6	
CCN(CCS(=O)(=O)c1ccc(Cl)cc1)C(=O)Nc1ccccc1	-4.65	
CC(C)(C)OC(=O)N1Cc2cc3ccccc3nc2C1CO (stereo not given)	-2.12	
COc1ccc2c(C)cc(C)nc2n1	6.91	
c1ccc(-c2ccc(-c3ccccn3)s2)nc1	3.74	
Cc1ccn(C)c(=N)c1	-1.05	
Cc1ccc(/C=N/N2CCN(c3ccccn3)CC2)o1	-6.58	

Structure (SMILES)	activity, negative = inhibition [%]	Potency
CCC(=O)Nc1cccc(C(=O)OC)c1	-8.54	
COC(=O)c1ccc(S(=O)(=O)N(C2CCCCC2)C2CCCCC2)n1C	-5.96	
Nc1cccnc1Oc1ccccc1F	-2.77	
CCCCc1cc(=O)oc2c(C)c(OCc3nn[nH]n3)ccc12	-4.17	
CC(=O)Nc1ccc(OCCOc2ccc([N+](=O)[O-])cc2)cc1	0.185	
COc1ccc(/C=N/NC(=O)c2cnccn2)c(OC)c1OC	-4.33	
CC(=O)C1C(=O)CC(c2ccc(Cl)cc2)CC1=O (stereo not given)	-0.716	
O=C(CSc1n[nH]c(=O)[nH]c1=O)N1CCCCCC1	-1.59	
CSc1ccc(C(=O)NCC(=O)O)cc1[N+](=O)[O-]	-1.02	
Cc1cc2nc(-c3ccccc3)cc(=O)n2[nH]1	-8.72	
CC(=O)Oc1cc2cccc(OC(C)=O)c(=O)c2c(OC(C)=O)c1OC(C)=O		1.12 µM (active)
CC(C)(C)c1ccc(CCC2OCC(C[N+]3(C)CCOCC3)O2)cc1 (stereo not given)	-2.73	
O=S(=O)(c1ccc2nc(-c3ccco3)c(-c3ccco3)nc2c1)N1CCOCC1		5.46 µM (active)
COc1ccc(/C=N/NC(=O)c2ccco2)cc1OCc1ccccc1	-0.527	
Cc1cc(O)c(C=O)c2c1C(=O)Oc1c(COC(=O)/C=C/C(=O)O)c(O)c(C(=O)O)c(C)c1O2		11.2 µM (active)
Cc1onc(-c2c(F)cccc2Cl)c1C(=O)N1CCSCC1	-1.82	
CC/C(=C(\c1ccccc1)c1ccc(OCCN(C)C)cc1)c1ccccc1		24.4 µM (active)
Cn1c(=O)c2c(Nc3ccc(F)cc3)cc(=O)n(-c3ccccc3)c2n(C)c1=O	-4.15	
CC(C)NC(=O)Nc1cccc(Cl)c1	1.29	
CCOc1ccccc1/C=C(/C#N)C(N)=O	2.38	
O=C(O)C[C@@H]1C(=O)O[C@@H]2C(COC(=O)c3cc(O)c(O)c(O)c3)O[C@@H](OC(=O)c3cc(O)c(O)c(O)c3)[C@@H](OC(=O)c3cc(O)c(O)c4c3[C@H]1[C@H](O)C(=O)O4)[C@H]2OC(=O)c1cc(O)c(O)c(O)c1 (stereo not given in full)		0.0316 µM (active)
CC(C)(C)N1CCC1C(N)=O (stereo not given)	12.6	
Clc1ccc(-c2ccccc2)nn1	-1.75	

Structure (SMILES)	activity, negative = inhibition [%]	Potency
COC(=O)Cc1[nH]c(=O)[nH]c1C(=O)OC	-2.87	
CCOC(=O)CC(=O)CSc1nc(CC)c(C)cc1C#N	-13.7	
NC[C@@H](O)c1ccc(O)c(O)c1		2.82 µM (active)
Cc1cc(C)nc(N2N=C(C(F)(F)F)CC2=O)n1	2.96	
c1ccc(CSc2ccc(-c3ccccn3)nn2)nc1		2.51 µM (active)
CCCC(=O)NC(c1cccs1)c1cc([N+](=O)[O-])c2cccnc2c1O (stereo not given)		3.98 µM (active)
Cc1nc(C)c(-c2ccnc(/N=C/NO)n2)s1	-3.29	
CC(=O)NCC1(O)CCCC(C)C1 (stereo not given)	-8.56	
O=C(CSc1ccc(-c2ccccn2)nn1)NCc1ccccc1		5.62 µM (active)
CC(=O)Nc1nnc(CSCc2ccc(F)cc2)s1	-1.58	
Cc1cc(C)cc(NC(=O)NCC(O)COc2ccc([N+](=O)[O-])cc2)c1 (stereo not given)	3.3	
O=[N+]([O-])c1ccccc1CSc1ccccn1	1.85	
COc1ccc(/C=N/NC(=O)c2ccc3nc[nH]c3c2)cc1OC	-0.42	
COc1ccc(CCn2cnc3c([nH]c4ccccc43)c2=O)cc1	-4.1	
Cn1c(-c2ccc3ccccc3n2)[n+](C)c2ccccc21	-16.8	
O=C(CC1NCCNC1=O)NC1Cc2ccccc2C1 (stereo not given)	9.2	
c1ccc(-c2ccccn2)nc1		7.94 µM (active)
O=C(Nc1ccc(Cl)cc1)Nc1ccc(C(=O)N2CCOCC2)cc1	-1.96	
Cc1ccc(Cn2nc(C)cc2C(=O)Nc2ccc(Cl)cc2)cc1	-3.08	
O=C(Oc1ccc2c(c1)O/C(=C\c1ccncc1)C2=O)c1cccs1	-8.69	
Nc1cc(=O)[nH]c(SCC(=O)Nc2cc(Cl)ccc2Cl)n1	-10	
Cc1ccc(-c2nn[nH]n2)cc1Cl	0.848	
CCOC(=O)N1CCN(CC(=O)Nc2sc(CC)cc2C(=O)c2ccc(OC)cc2)CC1	-13.8	

Structure (SMILES)	activity, negative = inhibition [%]	Potency
COCCCN1CCN(C2Cc3ccccc3Sc3ccc(Cl)cc32)CC1 (stereo not given)		12.2 µM (active)
COc1ccc(C(=O)NC(=S)Nc2ccc(CN3CCOCC3)cc2)cc1	-11.1	
O=S(=O)(c1ccc(C(F)(F)F)cc1)N1CCCN(c2ccc(C(F)(F)F)cn2)CC1	-5.62	
Cn1c(=O)c([N+](=O)[O-])c(NCC2CCCO2)c2ccccc21 (stereo not given)	-0.834	
COC(=O)CNC(=O)CSc1ccccn1	6.43	
Cc1ccc(NC(=O)CSc2n[nH]c(N)n2)cc1S(=O)(=O)N1CCOCC1	-1.46	
CCOc1cc(/C=N/n2c(C)nnc2C)ccc1O	-4.6	
c1ccc2sc(SCSc3nc4ccccc4s3)nc2c1	-3.42	
Nn1c(SCC(=O)Nc2ccc(S(N)(=O)=O)cc2)nnc1C(F)(F)F	4.8	
O=C1C(CCC(O)c2ccc(F)cc2)C(c2ccc(O)cc2)N1c1ccc(F)cc1 (stereo not given)		15.8 µM (active)
CCOc1ccc(N2C(=O)CC(NNc3nc4ccccc4s3)C2=O)cc1 (stereo not given)	5.71	
O=C(O)c1cnc2[nH]c3ccccc3n2c1=O	-12	
Cc1cc(C)n2cnnc2n1	-3.07	
c1ccc(-c2n[nH]c(-c3ccccn3)n2)nc1		1 µM (active) and 708 nM (active)
NNC(=O)c1ccc(COc2ccc([N+](=O)[O-])cc2)o1	-7.53	
COc1ccc(/C=N/NC(=S)Nc2cc(C(F)(F)F)ccc2Cl)cc1	10.6	
Oc1ccc2ccccc2c1C=Nc1ccccc1	-2.72	
Cc1cc(NC(=O)CN2CCCCC2)n(-c2ccccc2)n1	2.06	
O=S(=O)(Nc1nc(SCc2ccc(Cl)cc2)n[nH]1)c1ccccc1	-15.9	
CC(C)CC1C2C(=O)N(c3ccccc3)C(=O)C2ON1c1ccccc1 (stereo not given)	0.251	
Nc1nc(-c2ccccc2)c(N=Nc2ccc(Cl)cc2)s1		13.7 µM (active)
COc1ccc(-c2nnsc2N2C(=O)c3ccccc3C2=O)cc1	-3.86	
Cc1nn2c(NCCOCCO)c3c(nc2c1-c1ccccc1)CCC3	-12.7	

Structure (SMILES)	activity, negative = inhibition [%]	Potency
CC(C)(C)S(=O)(=O)/C(C#N)=C/Nc1ccccn1	-2.32	
COc1cc(C2C(C#N)=C(N)OC3=C2C(=O)CC(C)(C)C3)ccc1OCCN1CCOCC1 (stereo not given)	-3.79	
Brc1ccc(C2Nc3cccc4cccc(c34)N2)o1		14.1 µM (active)
CCOC(=O)/C(C#N)=C/Nc1cc(F)ccc1C	-3.99	
CCC1(C)N=C(N)Nc2nc3cc(C)c(C)cc3n21 (stereo not given)	-2.57	
CCOC(=O)CN1NC2(CCCCCC2)NC1=S	-2.8	
O=C(O)c1ccccc1C1Nc2ccccc2C(=O)N1CCCN1CCOCC1 (stereo not given)	-13.6	
c1cnc2c(c1)ccc1cccnc12		1.12 µM (active)
O=C(NC(=S)Nc1ccccc1N1CCCC1)c1ccco1	-2.74	
CCOC(=O)/C(C#N)=C/Nc1ccccc1OC(F)(F)F	-2.36	
CSC(=Nc1ccccc1)Nc1ccccc1	-0.945	
Cc1ccc(C(=O)/C=C/N(C)C)cn1	-6.06	
C=CCNC(=S)Nc1c(C(=O)OC)[nH]c2cc(OC)ccc12	-6.58	
Cc1cccc(C(=O)N/C(=C\c2ccc(C)o2)C(=O)O)c1	-12.8	
CC1CN(S(=O)(=O)c2cccc(C(F)(F)F)c2)CC(C)O1 (stereo not given)	-0.629	
C/C(Cc1nnn(-c2cc(C)on2)n1)=N\O	-0.472	
CCCCNC(=O)NCCN1CCOCC1	0.241	
CC(=O)Nc1ccc(S(=O)(=O)Nc2cc(-c3ccccc3)nn2C)cc1	0.969	
c1ccc(-c2nnc(-c3ccccn3)nc2NC2CCCCC2)cc1		2.24 µM (active)
O=C1OCC2OC(O)C(O)C(O)C2OC(=O)c2cc(O)c(O)c(O)c2-c2c(O)c(O)c3oc(=O)c4c(c(O)c(O)c5oc(=O)c2c3c54)-c2c1cc(O)c(O)c2O (stereo not given)		0.224 µM (active)
CCOc1ccc(NC(=O)Nc2cc(C(C)C)c(O)cc2C)cc1	-2.87	
CCNC(=S)N1N=C2c3ccccc3CCC2C1c1ccc(F)cc1 (stereo not given)	7.45	
COc1ccc(Oc2nc(-c3ccccn3)ncc2OC)cc1		12.6 µM (active)
